Many of the other results were omitted from the sample, so hits are more common in it than they were.
Giardia FBPA inh: qHTS Assay for Inhibitors of Fructose-1,6-bisphosphate Aldolase from Giardia Lamblia | Potency, µM (top dose mostly 59.6 µM), inactives show at the highest dose activity, negative = inhibition, usual class: inhibitors | purified Giardia FBPA | hit rate 0.71% among 290,000; note: potency is the fitted concentration of half-maximal effect; % is set by controls: 0 for no effect and ±100 for the full control effect; nearly all actives have a fitted effect of over 55% in size
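40 nM FBPA preincubated 10 min at RT with compound (up to 57.5 uM final), then substrate plus GAPDH/TPI/NAD/arsenate coupling and diaphorase/resazurin added. Fluorescence read after 20 min at RT, 525/598 nm.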
Shiga toxin inh: A qHTS for Small Molecule Inhibitors of Shiga Toxin; Vero cells, Shiga toxin protein synthesis inhibition reporter; hit rate 9.2% among 290,000; inhibition, % at 38.7 µM; in the data active = inhibition mostly above about 28%, no sharp cut-off; inactive = mostly below about 43%; note: 0% is about no effect
TbPYK inhibitor: qHTS of Trypanosoma Brucei Inhibitors. pyruvate kinase (Trypanosoma brucei), Q57TT1. TbPYK enzyme, Kinase-Glo Plus ATP luminescence, 45 min. Potency, µM (top dose mostly 76.8 µM), inactives show top-dose activity, negative = inhibition, most hits filed as inhibitors. hit rate 0.12% among 410,000. AID 624173, 2012; note: potency is the fitted concentration of half-maximal effect; % is set by controls: 0 for no effect and ±100 for the full control effect; nearly all actives have a fitted effect of over 50% in size
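Luminescence from Kinase-Glo Plus, added after a 45-minute room-temperature reaction, served as the end-point read-out. The enzyme and substrate were preincubated with compound before ADP (130 uM final) initiated turnover. Concentration-effect curves came from normalized qHTS data.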
RE007 growth inh: qHTS Assay for Inhibitors of the HIV-1 protein Vpr; Potency, µM (top dose mostly 92.2 µM), for inactives: at the top dose activity change, negative = less growth, hits mostly inhibitors; S. pombe RE007 Vpr strain, BacTiter-Glo ATP luminescence, 24 h; hit rate 0.21% among 360,000; AID 651644, 2012; active = well fitted falling curve with a large enough effect; inconclusive = small, poorly fitted or top-dose-only effect; inactive = no such curve, though single readings can be large or run the other way; note: potency is the fitted concentration of half-maximal effect; % is set by controls: 0 for no effect and ±100 for the full control effect; nearly all actives have a fitted effect of over 50% in size
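Fission yeast strain RE007, carrying one chromosomally integrated HIV-1 vpr copy, was seeded at OD 0.01 in PMG+AL medium with 23 nL pinned compound. After 24 h at 30 °C and 99% humidity, viability was read by BacTiter-Glo luminescence.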
CHX counter: Cycloheximide Counterscreen for Small Molecule Inhibitors of Shiga Toxin. max response, %. cell reporter, cycloheximide protein synthesis inhibition counterscreen. hit rate 12% among 300,000; in the data active = max response mostly above about 13%, no sharp cut-off; inactive = mostly below about 14%; note: read at 38.3 µM for the half of the compounds with a filed dose; 0% is about no effect
LmPK inh: qHTS Assay for Inhibitors of Leishmania Mexicana Pyruvate Kinase (LmPK). Q27686. purified LmPK, Kinase-Glo ATP luminescence, 1 h. Potency, µM (top dose mostly 57.5 µM), for the others: top-dose activity change, negative = inhibition, usual class: inhibitors. hit rate 0.37% among 290,000. AID 1721, 2009; note: potency is the fitted concentration of half-maximal effect; % is set by controls: 0 for no effect and ±100 for the full control effect
Target sequence (Q27686 whole entry, looked up): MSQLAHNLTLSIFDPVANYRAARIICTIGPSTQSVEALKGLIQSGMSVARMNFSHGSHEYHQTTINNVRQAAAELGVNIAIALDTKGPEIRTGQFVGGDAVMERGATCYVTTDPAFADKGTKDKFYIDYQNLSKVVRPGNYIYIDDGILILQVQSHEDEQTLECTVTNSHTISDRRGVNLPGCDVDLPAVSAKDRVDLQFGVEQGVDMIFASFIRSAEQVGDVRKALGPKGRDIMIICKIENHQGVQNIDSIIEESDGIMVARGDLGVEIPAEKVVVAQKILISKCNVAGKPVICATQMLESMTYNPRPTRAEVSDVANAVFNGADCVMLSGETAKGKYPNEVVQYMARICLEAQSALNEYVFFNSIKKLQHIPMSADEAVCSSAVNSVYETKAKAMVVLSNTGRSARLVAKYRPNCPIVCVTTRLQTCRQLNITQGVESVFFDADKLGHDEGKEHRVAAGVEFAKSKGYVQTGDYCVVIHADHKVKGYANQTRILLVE
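ATP generated from ADP (0.1 mM) and PEP (0.5 mM) by 0.1 nM LmPK over 1 h at room temperature (pH 7.2 imidazole buffer) was detected by coupled luciferase luminescence. Values were normalized to uninhibited and no-enzyme wells.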
* = called active by the depositor; ? = inconclusive; . = no result shown; [ ] = remark or other dose. Unless noted, calls come from the whole dose curve; as a rule, active = well fitted curve in the direction sought with a large enough effect; inconclusive = small, poorly fitted or top-dose-only effect, or another doubt; inactive = no such curve, though single readings can be large; an effect the other way counts as inactive or inconclusive.

SMILES	Giardia FBPA inh	Shiga toxin inh	TbPYK inhibitor	RE007 growth inh	CHX counter	LmPK inh
Nc1nonc1-n1nnc(C(=O)N/N=C/c2ccc(OCc3cccc(Cl)c3)cc2)c1CN1CCCCC1	-16%	33	-19%	-5%	27*	-1%
O=C(Nc1ccccc1Cl)c1ccc(F)c(S(=O)(=O)NCc2ccc(Cl)c(Cl)c2)c1	.	.	-7%	.	.	.
Nc1nnn(CC(=O)N/N=C/c2cccc(Cl)c2)n1	-4%	-11	-3%	2%	-2	-7%
COc1ccc(-c2cc(-c3ccccc3)nc(Cl)n2)cc1OC	-4%	26	1%	7%	14*	-5%
Cc1ccc(/C=C(\C#N)C(=O)NCc2ccco2)o1	-4%	66*	-3%	10%	43*	-1%
CC(=O)Nc1ccc(C(=O)c2ccccc2)cc1	1%	34	-11%	19%	16*	0%
C=C1CN(C(C(=O)OC)C(C)C)S(=O)(=O)c2ccc(F)cc21 (centres undefined)	0%	-6	.	.	7	.
O=[N+]([O-])c1ccc2nc(/C=C/c3ccc(Cl)cc3)[nH]c2c1	?	153*	-2%	-26%	60*	4%
O=C(Nc1ccc(C(=O)NCC2CCN(Cc3ccccc3F)CC2)cc1)C1=CSCCO1	.	29	5%	2%	14*	0%
CC(C)(C)OC(=O)N1CCC(c2c(C(=O)NCc3cccs3)cnn2-c2cccc(F)c2)CC1	.	.	7%	.	.	.
CCOC(=O)c1sc(NC(=O)COc2ccc3c(c2)OCO3)nc1C	6%	-7	-6%	8%	-3	-1%
Cc1csc(NC(=O)C2CCCCC2)n1	14%	.	1%	4%	24*	6%
CCOc1ccc(C(=O)NCCn2cc(SCC(=O)Nc3ccccc3)c3ccccc32)cc1	.	.	-12%	.	.	.
Nc1ccc2c(c1)OC1(CCCC1)O2	-9%	99*	-9%	-8%	48*	-4%
COC(=O)c1cc(NC(=O)c2ccccc2)c(=O)oc1C	3%	22	-1%	-23%	13	0%
CC(C)[C@H](/C=C/C[Si](C)(C)C)[C@H](C)C(O)/C=C/CCCOC(=O)C(C)(C)C (some centres undefined)	7%	1	.	.	-5	.
CC(C)NC(=O)c1nc2ccccc2s1	8%	30*	-26%	-14%	24*	-6%
COc1ccc(CN2CCN(Cc3ccco3)CC2)cc1	?	-5	-4%	-2%	-2	-3%
O=C(CCC(=O)NNC(=O)c1ccccc1[N+](=O)[O-])NCc1ccccc1	-6%	-7	4%	-11%	-4	-3%
CCOC(=O)c1c(C)[nH]c(C(=O)COC(=O)CCSc2ccccc2)c1C	-4%	60*	-10%	10%	46*	-2%
Cc1ccc(/C=C/C(=O)NC2=NCCS2)cc1	4%	92*	-3%	-11%	70*	-5%
COc1ccc(-c2cnc(NCc3ccc(C)cc3)n2C)cc1	.	.	-4%	.	.	.
CC(C)=CCC1=C(O)c2ccccc2C(=O)C1=O	1.1µM*	.	.	.	.	.
O=C(c1cc(-c2ccc(O)cc2)on1)N1CCN(c2ccccc2)CC1	-2%	33	7%	7%	12	3%
CCn1c(SCC(=O)c2cc(C)n(CC3CCCO3)c2C)nc2ccccc21 (centres undefined)	-13%	35	-23%	5%	37*	6%
SMILES	Giardia FBPA inh	Shiga toxin inh	TbPYK inhibitor	RE007 growth inh	CHX counter	LmPK inh
O=C(CN1C(=O)c2ccccc2S1(=O)=O)NCCSCc1ccccc1Cl	7%	27	4%	1%	13*	-2%
CC1(C)CC(=O)C(C=Nc2ccccc2C(=O)O)=C(O)C1	-3%	12	1%	11%	11	2%
O=C(Cc1ccccc1)Nc1cc2c(cc1Cl)OCCCO2	1%	75*	4%	-17%	59*	-1%
COc1ccc(NC(=O)Nc2sc3nc4n(c(=O)c3c2C)CCC(C)CC4)cc1OC (centres undefined)	.	.	-3%	.	.	.
CC(=O)Cn1cnc2c(cnn2-c2ccc(C)c(C)c2)c1=O	-6%	91*	2%	-12%	54*	0%
Nc1ccccc1C(=O)Nc1nccs1	-4%	62*	-24%	-12%	45*	-17%
CCCCCC(=O)/C=C/C=C\CCCCCCCC(=O)O	5%	.	.	.	.	.
Cn1ncc2c(Nc3ccc4ccccc4c3)ncnc21	-9%	81*	0%	-18%	33*	-3%
O=C(c1ccc(Cl)s1)N1CCCC1	2%	-9	-13%	1%	16	2%
Cc1ccc(OCCCC(=O)Nc2ccccc2C(F)(F)F)cc1	-4%	-7	-5%	0%	-1	2%
CSc1ccc(/C=C(\NC(=O)c2ccc(C)cc2)C(=O)Nc2cccc(C)c2)cc1	6%	15	1%	15%	-3	5%
CC(=O)c1ccc(NC(=O)c2cc(Cl)sc2Cl)cc1	-7%	32*	0%	?	40*	-1%
CSc1ccccc1NC(=O)c1cc(-c2ccc3c(c2)OCO3)on1	4%	61*	1%	13%	8	-1%
NC(=O)c1ccc(-c2ccc(Br)cc2)o1	-1%	56*	-2%	-11%	13	-3%
O=C(c1ccco1)N1CCN(Cc2ccccc2Br)CC1	?	56*	-5%	1%	34*	7%
CCN1C(=O)c2ccccc2C1Nc1cccc(OCCN2CCCCC2)c1 (centres undefined)	.	.	0%	.	.	.
Cc1cc2c(cc(C(=O)OC(C(=O)NC3CCCCC3)C(C)C)n2C)o1 (centres undefined)	.	.	-10%	0%	.	.
O=C(Cc1ccccc1)N/N=C/c1ccc(OCC(=O)Nc2ccccc2)cc1	-2%	30	-1%	-7%	9	4%
CC(C)(C)c1ccc(C(=O)NCCc2ccccc2)cc1	13%	53*	-11%	2%	46*	-4%
Cc1cccc(CCNc2nc3ccc(C)cc3n3cnnc23)c1	7%	74*	5%	0%	30*	1%
CCCn1nnc(NC(=O)c2ccc3c(c2)OCO3)n1	-1%	89*	-6%	14%	54*	-15%
O=C(COc1cccnc1[N+](=O)[O-])c1c[nH]c2ccccc12	-7%	26	-2%	4%	20*	0%
COc1ccccc1/C=C/C=N/NC(=O)c1ccccn1	-7%	56*	3%	-3%	23*	-19%
Cc1ccc(CNC(=O)c2cc3c(s2)-c2ccccc2SC3)cc1	.	.	0%	.	.	.
